IL1B secr inh: inhibitors of inflammasome signaling (IL-1 beta secretion). THP-1 LPS/ATP IL-1B secretion, AlphaLISA, 16 h; stronger effect = lower value. activity change, % at 57.5 µM. actives 4.7% (n = 360,000); in the data active means activity change below about -50%; inconclusive means mostly about -30% to -49%
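THP-1 cells pretreated 1 hr with compounds (up to 57.5 uM final), then stimulated with LPS (250 ng/mL final) plus ATP (1.25 mM final); secreted IL-1B measured by AlphaLISA after 16 hr, decreased signal indicating inhibition.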
D3 ag: agonists of human D3 dopamine receptor. P35462. D3R DiscoveRx beta-arrestin cells, luminescence, 90 min. max activation, %. actives 0.58% (n = 410,000); in the data active means max activation above about 30%
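Agonist-mode cell screen: cells plated at 1500/well and incubated overnight at 37 °C, then exposed to library compounds for 90 min at 37 °C. Detection reagent was added for 30–60 min at room temperature, and luminescence was read.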
ClpP mod: qHTS Assay for Activators of ClpP. ATP-dependent Clp protease proteolytic subunit (Bacillus subtilis (strain 168)), P80244. purified B. subtilis ClpP, FRET peptide cleavage, 20 min. Potency, µM (highest dose often 57.5 µM). actives 1.9% (n = 340,000); active means well fitted falling curve with a large enough effect; inconclusive means small, poorly fitted or top-dose-only effect; inactive means no such curve, though single readings can be large or run the other way; further: the source files actives as falling curves though it sought activators and does not explain the sign; nearly all actives have a fitted effect of over 65% in size
Target sequence (P80244 whole entry, looked up): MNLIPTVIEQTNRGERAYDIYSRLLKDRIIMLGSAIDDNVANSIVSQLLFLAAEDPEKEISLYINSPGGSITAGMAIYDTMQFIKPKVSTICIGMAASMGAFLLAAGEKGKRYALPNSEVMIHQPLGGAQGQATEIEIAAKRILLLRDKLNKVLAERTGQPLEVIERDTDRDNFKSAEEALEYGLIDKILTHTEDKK
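FRET quenching reversal measured ClpP activation: 10 microg/mL B. subtilis ClpP at pH 8 with the FRET-FV decapeptide, read at 430 nm after 320 nm excitation. The 20-min minus 0-min signal was scaled between DMSO/no-enzyme wells and ADEP (5.8 microM final).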
DRD3 antagonist: D3 dopamine receptor (human) antagonism; max response, negative = inhibition, %; actives 2.5% (n = 360,000); D3R cells, DiscoveRx beta-arrestin luminescence, antagonist mode; stronger effect = lower value; P35462; in the data active means max response below about -50%; inconclusive means no clear call, values can overlap the other calls
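Cells plated overnight at 1500 cells/well, then exposed to library compounds with dopamine controls for 90 minutes at 37 degrees C. DiscoveRx reagent added for 30–60 minutes at room temperature; luminescence read, quantitative HTS format.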
DT40 TDP1 CPT: DT40-hTDP1 cell growth loss with CPT. Potency, µM (doses to about 46.2 µM), actives largely listed as inhibitors. chicken DT40 Tdp1-/-;hTDP1 cells + 20 nM CPT, ATP luminescence, 48 h. actives 12% (n = 420,000); further: nearly all actives have a fitted effect of over 55% in size
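Chicken DT40 Tdp1-/- cells stably complemented with human TDP1 were seeded at 400 cells/well in medium containing 20 nM camptothecin, exposed to pin-transferred compounds, and grown at 37 °C for at least 48 hr. Viability was read as ATP luminescence.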
TDP1 cell noCPT: qHTS for Inhibitors of human tyrosyl-DNA phosphodiesterase 1 (TDP1): qHTS in cells in absence of CPT; DT40 Tdp1-/- hTDP1 cells, no CPT, ATP luminescence, 48 h; Potency, µM (highest dose often 46.2 µM), usual class: inhibitors; actives 15% (n = 420,000); AID 686978, 2013; further: nearly all actives have a fitted effect of over 55% in size
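Readout: luminescence from CellTiter-Glo after 30 min in the dark at RT. Cells: DT40 Tdp1-/- with stable hTDP1, 400/well. Exposure: compounds alone, ≥48 hr, 37 °C.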
Hits are given with their value; – = inactive; ? = inconclusive; · = no result shown; ! = not confirmed by another sample. Hits are enriched below; roughly 21% of the tested compounds scored in any of these assays. Unless noted, the call rests on the fitted dose curve; in most records, active means well fitted inhibition curve with a large enough effect; inconclusive means small, poorly fitted or top-dose-only effect; inactive means flat fitted curve, though single readings scatter.

SMILES	IL1B secr inh	D3 ag	ClpP mod	DRD3 antagonist	DT40 TDP1 CPT	TDP1 cell noCPT
CCOC(=O)c1c(C)n(Cc2ccccc2)c2ccc(OCC(O)CNC(C)(C)C)cc12 (stereo unspecified)	-96.3	–	·	–	?	18.4µM
C[C@]12Cc3nonc3C[C@@H]1CC[C@@H]1[C@@H]2CC[C@@]2(C)[C@H]1CC[C@]2(C)O	·	–	·	·	–	?
COc1cc(=O)n2c(c1C(=O)N(C)Cc1nonc1C)CCN(C(=O)C1C(C)(C)C1(C)C)CC2	·	·	·	·	–	–
N#CC1=C(N)Oc2c(c(=O)sc3ccccc23)C1c1cccnc1 (stereo unspecified)	–	–	–	–	8.2µM	8.2µM
O=C(O)[C@@H]1C[C@H]2C[C@@H](CP(=O)(O)O)CC[C@H]2CN1	·	·	·	·	–	–
O=C(O)C(Cc1cnc[nH]1)NS(=O)(=O)c1ccc(Br)cc1 (stereo unspecified)	–	–	·	–	–	–
CC1(Cc2ccc(C(F)(F)F)nc2)C(=O)Nc2cc(-c3ccccc3Cl)ccc21 (stereo unspecified)	·	–	–	–	16.4µM	?
O=c1[nH]cc(F)c(=O)[nH]1	–	–	–	–	18µM	16µM
C[C@]12CCC3C(CC[C@H]4CC(O)CC[C@]34C)C1CC/C2=N/NC(=O)c1ccncc1 (stereo partly specified)	–	–	·	–	26µM	23µM
O=c1[nH]c(=O)n(C2CCCCCC2)c(O)c1C=NCC1CCCO1 (stereo unspecified)	–	–	–	-51	–	–
C[C@]12C[C@@H](O)[C@H](O)CC1=CCC1C2CC[C@]2(C)C(=O)CCC12 (stereo partly specified)	–	–	–	–	–	–
Cc1cc(/C=C2/C(=O)NC(=O)N(Cc3ccco3)C2=O)c(C)n1-c1ccccc1	–	–	–	–	–	–
COc1cc(C=C2C(=O)NC(=O)NC2=O)ccc1OCc1ccc([N+](=O)[O-])cc1	–	–	·	–	–	–
Cn1ncc2c(NCc3ccc(F)cc3)ncnc21	·	–	–	·	?	?
O=c1c2ccccc2nc(-c2ccc(-c3ccccc3)cc2)n1-c1ccncc1	–	–	–	–	?	20.6µM
NC(Cc1cc(O)c(O)cc1O)C(=O)O (stereo unspecified)	·	·	–	·	5µM	6.3µM
C=CCN1C(=O)NC(=O)/C(=C/c2cnc(SC)nc2)C1=O	–	–	–	–	–	–
CCN1CCN(C(=O)Cc2ccccc2OC)CC1	–	–	–	–	–	–
Clc1cccc(C2NCc3ccccc3-n3cccc32)c1 (stereo unspecified)	–	–	–	–	?	?
O=C1OC2(c3cc(Br)c(O)cc3Oc3c2cc(Br)c(O)[c]3[Hg])c2ccccc21 (stereo unspecified)	·	–	·	·	4.53µM	3.6µM
C/C=C1\CN2[C@H]3C[C@@]45c6ccccc6N(C)[C@H]4[C@@H]2CC1C3[C@H]5O (stereo partly specified)	–	–	–	-62.7	–	–
C[C@@H]1C(=O)O[C@H]2[C@H](O)[C@]34[C@@H]5OC(=O)[C@]3(OC3OC(=O)[C@H](O)C34[C@H](C(C)(C)C)[C@@H]5O)[C@@]12O (stereo partly specified)	–	–	–	–	–	–
COc1cc2c(c(OC)c1OC)-c1ccc(OC)c(=O)cc1[C@@H](NC(C)=O)CC2	–	–	–	–	0.016µM	0.19µM!
COc1ccccc1NC(=O)Cn1c(=O)oc2cc(S(=O)(=O)N3CCCC3)ccc21	–	–	–	–	–	?
Cc1ccc(C(C)(C)NC(=O)C2CCC(=O)N(C3CCCCCC3)C2)cc1 (stereo unspecified)	–	–	–	–	?	–
COC(=O)c1ccc(CN2CCSC2=N)cc1	–	–	–	–	–	–
CCOc1cc(C2NCc3ccccc3-n3cccc32)ccc1OC (stereo unspecified)	?	–	–	–	–	–
COC(=O)C1=C(c2ccc(OCc3ccccc3)cc2)C[C@@H]2CC[C@H]1N2C(=O)NCCCCc1ccccc1	–	–	–	?	?	18µM

Source: PubChem BioAssay (National Center for Advancing Translational Sciences (NCATS))
